# An excerpt weighted towards active compounds, which were near 0.71% of everything screened.
# IDE cell activ: boosts human insulin-degrading enzyme activity in HEK cells | activation, % at 5.96 µM | 340,000 compounds, 0.073% hits | FAbeta-B cleavage, fluorescence polarization; 0% vehicle, 100% cell-free pure enzyme wells;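 active = activation above the mean of all tested compounds plus 3 SD, set per screening campaign, cut at about 17% in these data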
# cardiac RTF act: increases calcium sensitivity of human cardiac regulated thin filaments. activation, % at 7.2 µM. P19429+P45379. IANBD-labeled TnC RTF fluorescence at EC20 calcium; 0% EC20 calcium, 100% full calcium. 340,000 compounds, 0.24% hits;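 active = activation above the mean over all tested compounds plus 3 SD, cut at about 30% in these data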;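 note: rise in fluorescence read as greater calcium sensitivity of cardiac thin filaments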
# IDE inh: cellular human IDE inhibition. AID 434962. inhibition, % at 5.59 µM. HEK cells, FAbetaB cleavage, fluorescence polarization. 320,000 compounds, 0.41% hits. P14735;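 active = percent inhibition above the average of all tested compounds plus 3 SD, set per screening campaign, cut at about 16% in these data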;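 note: IDE supplied by intact live HEK cells; FP after avidin binding of uncleaved biotin substrate so inhibition keeps polarization high; 0% = DMSO wells and 100% = 60 µM reference IDE inhibitor Ii1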
# RTF Ca sens inh: cardiac RTF calcium desensitization; P19429+P45379; IANBD-labeled cardiac RTF, Ca2+ fluorescence; inhibition, % at 7.15 µM; 340,000 compounds, 0.12% hits; AID 493244;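 active = inhibition above the mean inhibition of all tested compounds plus 3 SD, cut at about 17% in these data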;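 note: assay run at fixed EC70 calcium of 1.6 mM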
# * marks the source's active call; other numbers are inactive results; i = inactive; x = no result given; + = active, no number; ! = a repeat was not active.
SMILES,IDE cell activ,cardiac RTF act,IDE inh,RTF Ca sens inh
CCOC(=O)C1CCCN(C(=O)c2cc(S(=O)(=O)N3CCCCC3)ccc2C)C1 (configuration not stated),-6,2,-1,-10
CCCn1c(SC(C)C(=O)NC2CCCC2)n[nH]c1=O (configuration not stated),-4,6,x,-14
COc1ccccc1/C=C/C=C1\Oc2c(ccc(O)c2CN2CCN(CCO)CC2)C1=O,-30,239*,16,-222
O=C(CC(=O)c1cccs1)c1ccncc1,4,3,x,-3
CC1CCCN(C(=O)COC(=O)CSc2ccc(C(N)=O)cc2[N+](=O)[O-])C1 (configuration not stated),0,-6,1,-10
Cc1cc(C)nc(NC(=O)/C=C/c2ccccc2Cl)n1,3,-1,-2,-22
O=S(=O)([N-]c1nc2ccccc2nc1-[n+]1ccc(-c2ccncc2)cc1)c1ccccc1,7,51*,-4,-39
Nc1c(C(=O)NCC2CCCO2)sc2nc3c(c(-c4ccco4)c12)CC/C3=C\c1ccco1 (configuration not stated),0,11,x,25*
CC(C)CC(C(=O)NC1CCCCC1)N(Cc1ccccc1)C(=O)c1snc(C(N)=O)c1N (configuration not stated),4,-4,1,10
CC(/C=C/c1ccc(N(C)C)cc1)=N/N=C1/NC(=O)CC(C(=O)Nc2ccc(Cl)cc2)S1 (configuration not stated),7,32*,6,-5
Nc1ccc2cc3[nH]c4cc(N)ccc4c3nc2c1,53*,+,x,i
C[n+]1c2cc(N)ccc2cc2ccc(N)cc21,39*,+,x,i
COc1ccc(NC(=O)C2COc3ccccc3O2)cc1S(=O)(=O)N1CCOCC1 (configuration not stated),0,2,1,1
N#CC(C#N)=C1C=C2C=C(N3CCCCCC3)CCC2CC1 (configuration not stated),47*,+,x,i
Cc1oc(-c2ccccc2)cc1C(=O)NC1CCN(Cc2ccccc2)CC1,x,x,0,x
CC(=O)N1CCC(=O)Nc2ccc([N+](=O)[O-])cc21,20*,1,9,-6
C1CCCCCC(=NNc2nn[nH]n2)CCCCC1,34*,2,1,1
CC(=O)N1C(=O)C(=C2C=C(C)OC(C)=C2)c2ccccc21,1,66*,-3,-24
O=C(O)c1ccccc1Nc1ccc([N+](=O)[O-])c2nonc12,22*,-4,-14,4
Cc1cc(C)n2nc(C)c(Br)c2n1,3,7,3,-3
CN1Cc2c(N)cccc2C(c2ccccc2)C1 (configuration not stated),7,31*!,-2,-15
CCN1/C(=C/C=C/c2oc3ccc(-c4ccccc4)cc3[n+]2CC)Oc2ccc(-c3ccccc3)cc21,2,998*,-9,i
CN(C)CCCN(C(=O)CCS(=O)(=O)c1ccccc1)c1nc2cc3c(cc2s1)OCO3,0,2,-1,-6
O=c1c2ccccc2nc2c3ccccc3c(NCCN3CCOCC3)nn12,x,x,-2,x
CC(C)c1ccc(NC(=O)CSc2nc3ccsc3c(=O)n2CCC(=O)O)cc1,0,-2,3,-6
SMILES,IDE cell activ,cardiac RTF act,IDE inh,RTF Ca sens inh
COc1ccc(-n2c(O)c(/C=N/NS(=O)(=O)c3cc(C)ccc3C)c3ccccc3c2=O)cc1OC,-38,114*,9,-70
O=C1/C(=C\c2ccc(O)c(O)c2)SC(=S)N1Cc1ccccc1,-77,3,x,-26
Nc1c(C(=O)Nc2ccccc2F)sc2nc(Cc3ccccc3)cc(C(F)(F)F)c12,1,49*,0,-8
O=c1[nH][nH]c2c(N=Cc3ccccc3O)ccc(F)c12,2,-24,x,34*
Cc1ccc(S(=O)(=O)OCCC2=CC(=O)CCN2Cc2ccccc2)cc1,21*,0,2,-19
CCN1CC=C2C(C#N)=C(N)C(C#N)(C#N)[C@H](c3cccc(OC)c3OC)[C@H]2C1,0,36*,2,-51
C=CCN1C(=O)/C(=C\C=C2\N(C)c3ccccc3C2(C)C)SC1=S,-10,51*,2,-31

# Assay outcomes: PubChem BioAssay, The Scripps Research Institute Molecular Screening Center
